# Sm TGR inh: qHTS Assay for the Inhibitors of Schistosoma Mansoni Peroxiredoxins. Schistosoma mansoni thioredoxin glutathione reductase (TGR), Q962Y6. AID 485364, 2010. Potency, µM (doses to about 114 µM), for inactives: at the top dose activity change, negative = inhibition, actives largely listed as inhibitors. hit rate 3% among 360,000. purified TGR, DTNB reduction, TNB absorbance 405 nm; active = well fitted inhibition curve with a large enough effect; inconclusive = small, poorly fitted or top-dose-only effect; inactive = no such curve, though single readings can be large or run the other way; also: potency is read from the fitted curve at half-maximal effect; % is scaled to controls: 0 for no effect and ±100 for the full control effect; nearly all actives have a fitted effect of over 60% in size
#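 First, TGR (20 nM dispensed) and NADPH were mixed with compound. Second, a 15 min room-temperature incubation followed. Third, further NADPH and then DTNB were added to start the reaction. Finally, TNB absorbance was monitored kinetically.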
# Shiga inhibitor: A qHTS for Small Molecule Inhibitors of Shiga Toxin; Vero cells, Shiga toxin protein synthesis inhibition reporter; inhibition, % at 38.7 µM; hit rate 9.2% among 290,000; in the data active = inhibition mostly above about 28%, no sharp cut-off; inactive = mostly below about 43%; also: 0% is about no effect
# Cycloheximide cs: Cycloheximide Counterscreen for Small Molecule Inhibitors of Shiga Toxin; cell reporter, cycloheximide protein synthesis inhibition counterscreen; max response, %; hit rate 12% among 300,000; AID 2314, 2010; in the data active = max response mostly above about 13%, no sharp cut-off; inactive = mostly below about 14%; also: read at 38.3 µM for the half of the compounds with a filed dose; 0% is about no effect
# FMDV antiviral: High Throughput Screening for Foot and Mouth Disease Virus Antivirals | hit rate 1.2% among 410,000 | Potency, µM (series often up to 57.9 µM), inactives show top-dose activity change, negative = inhibition, most hits filed as inhibitors | AID 1159524, 2015 | FMDV antiviral cell-based qHTS; calls by dose curve; tested in HEK293T cells; also: read-out not given here; potency is read from the fitted curve at half-maximal effect; % is scaled to controls: 0 for no effect and ±100 for the full control effect; nearly all actives have a fitted effect of over 45% in size
# * marks the source's active call; other numbers are inactive results; ? = inconclusive; . = no result given. Compounds with a hit are over-represented: about 12% of the library has one in this group of screens.
SMILES,Sm TGR inh,Shiga inhibitor,Cycloheximide cs,FMDV antiviral
CS(=O)(=O)N(CC(=O)NCC1CCCO1)c1cccc(Cl)c1 (centres undefined),5%,19,15*,4%
CCOc1ccccc1NS(=O)(=O)c1c(-c2ccc(C)cc2)csc1C(=O)OC,4%,.,.,-12%
COCCn1c(C)cc(O)c(C(c2ccc(OC)cc2)N2CCN(c3ccccc3)CC2)c1=O (centres undefined),8.9µM*,.,.,-21%
Cc1cccc(OCC2=NS(=O)(=O)c3ccccc3N2)c1,9%,106*,38*,92%
Cn1c(-c2ccc(Cl)nc2)nc2ccccc21,-18%,58*,15*,25%
CCOC(=O)Cn1c(=O)oc2cc(S(=O)(=O)Nc3cc(OC)cc(OC)c3)ccc21,6%,.,.,-21%
CCOc1cc(/C=N/Nc2nc(-c3cccs3)c(NC(C)=O)s2)ccc1O,?,27,20*,-15%
CCn1ccnc1CN(C)C(=O)c1cc(COc2c(F)cccc2F)on1,-2%,18,9,9%
COc1cc(NC(=O)CSc2nc(-c3cccs3)cc(C(F)(F)F)n2)cc(OC)c1OC,-3%,.,.,?
COc1c(Cl)cnn(-c2ccccc2)c1=O,-8%,-6,1,-17%
CCn1c(C(=O)N2CCC(C(=O)NCCc3ccc(OC)cc3OC)CC2)cc2sccc21,-8%,.,.,?
CC(=O)Nc1ccc(NC(=O)c2cc(-c3cc(C)c(C)cc3O)n[nH]2)cc1,-11%,43,2,-6%
Cc1nnc(Oc2ccccc2F)c2ccccc12,-24%,106*,33*,63%
CCCCC(=O)Nc1ccc2c(c1)oc1ccccc12,7%,73*,25*,60%
CSc1ccccc1OCc1cc(C(=O)N(C)C(C)c2ccccn2)no1 (centres undefined),-8%,16,11,35%
O=C(O)CCc1ccc(-c2ccc(F)cc2)n1CCC(=O)O,14µM*,-6,-3,.
O=S(=O)(c1ccccc1)N1CCC2(CCN(Cc3nccs3)CC2)CC1,.,.,.,2%
Cc1ccccc1C(=O)N1CCc2c(cnc(C)c2CNC(=O)CN2CCCCC2)C1,.,.,.,-20%
COc1cccc(C2C(C(=O)Nc3ccccc3)=C(C)Nc3nnnn32)c1OC (centres undefined),1%,.,.,-1%
N/C(=N\OC(=O)C12CC3CC(CC(C3)C1)C2)c1ccccc1,-8%,21,4,47%
CS(=O)(=O)c1cc([N+](=O)[O-])c(Sc2nc3ccccc3[nH]2)c([N+](=O)[O-])c1,1.4µM*,3,15,?
CCN(CC)c1ccc(CC2C(=O)N(C)C(=O)N(C)C2=O)cc1,14µM*,-8,-3,-4%
CC(=O)Oc1ccc(-c2cc3ccccc3oc2=O)cc1,.,.,.,65%
CCOc1ccc2c(c1)sc(=NC(=O)C1CC1)n2C,-2%,62*,39*,.
O=C(CSc1nnc(-c2cccnc2)n1Cc1ccco1)c1ccc2ccccc2c1,22µM*,-11,-1,8%
SMILES,Sm TGR inh,Shiga inhibitor,Cycloheximide cs,FMDV antiviral
CCOC(=O)C(=O)N/N=C/c1cccc(Br)c1,-3%,14,1,6%
COc1ccc(C(=O)NCCCOC(C)C)cc1OC1CCN(C(C)=O)CC1,7%,96*,36*,74%
CN(C)S(=O)(=O)c1cccc(C(=O)Nc2ccccc2)c1,-2%,42,15,-3%
CSc1ccc(CCNC(=O)C2CCN(c3ncnc4c3nc3n4CCCCC3)CC2)cc1,-4%,.,.,-1%
Cc1ccc(NC(=S)NNC(=S)NC2CCCCC2)cc1,1%,35,-7,91%
COc1ccccc1CNC(=O)c1cc2cccc3c2n1CC(C)S3 (centres undefined),-1%,.,.,-5%
O=C(/C=C/c1ccc(O)c(O)c1)c1ccc(O[C@@H]2O[C@H](CO)[C@@H](O)[C@H](O)[C@H]2O)c(O)c1O,.,25,16,.
CCOc1cc(C#N)c(NC(=O)c2ccc(OC)c(S(=O)(=O)N3CCN(c4ccccc4)CC3)c2)cc1OCC,-18%,.,.,-9%
O=C(O/N=C1/CCCc2occc21)c1ccccc1,-29%,54*,26*,17%
COc1ccc(NC(=O)c2c(Cl)nc3ccccn23)cc1,0%,74*,32*,9%
COc1ccc(OC)c(NC(=O)c2cc(OC(C)=O)cc(C(=O)Nc3cc(OC)ccc3OC)c2)c1,-14%,.,-4,28µM*
CCNC(=S)Nc1ccc(N2CCCCC2)cc1,-10%,34,25*,39%
O=C(Nc1nc2c(s1)CCc1ccccc1-2)c1ccco1,3%,81*,50*,-8%
CCn1c(-c2ccc(-c3ccccc3)cc2)c[nH]c1=S,9%,11,8,2%
CCOc1cc(CNC(=O)c2ccc3c(c2)N(C)C(=O)C2CCCCN32)cc(OCC)c1OCC (centres undefined),5%,.,.,-24%
CC(C)Oc1ccc(CNC(=O)Cn2ncn3nc(-c4cccs4)cc3c2=O)cc1,-13%,.,.,-9%
Cc1cc(C)c(O)c(-c2cc(C(=O)Nc3cccnc3)[nH]n2)c1,8%,98*,29*,-21%
Cc1onc(-c2ccccc2)c1C(=O)Nc1nc2c(s1)CCCC2,-1%,50,32*,5%
CC1(OC(=O)C2CCCC2)C(=O)C=C2C=C(c3ccsc3)OC=C2C1=O (centres undefined),45µM*,-6,-5,-15%
CCOC(=O)C(=O)c1c(-c2ccccc2)nc2ccccn12,2%,-11,0,-1%
O=C1NN(c2cccc(Br)c2)C(=O)/C1=C\c1ccccc1,50µM*,1,-3,?
COc1cc(/C=C2/C(C)=C(C#N)c3nc(N)c(C#N)c(C)c32)ccc1OCC(=O)O,.,-14,-5,-15%
COc1ccc2nc(NC(=O)c3ccc4ncsc4c3)sc2c1,1%,70*,56*,18%
O=C1CSC(=S)N1/N=C/c1cc(Br)c(O)c(Br)c1,20µM*,-13,-2,?
CCOc1cc(C(=O)Nc2cccc(-c3nc4ccccc4o3)c2)cc(OCC)c1OCC,8%,.,.,0%
SMILES,Sm TGR inh,Shiga inhibitor,Cycloheximide cs,FMDV antiviral
COc1ccc(N2C(=O)N3[C@H](c4ccc(Cl)cc4)[C@@H]4C(=O)N(C5CCCCC5)C(=O)[C@@H]4[C@]3(Cc3ccc(Cl)cc3)C2=O)cc1,-22%,64*,12*,-9%
CCc1ccccc1Nc1nn2c(=O)c3ccc(C(=O)NCc4cccs4)cc3nc2s1,-3%,.,.,-2%
O=C(Nc1ccno1)Nc1ccc(Cl)cc1Cl,13%,6,11*,-8%
COc1ccc(-c2nnc(NC(=O)c3ccco3)s2)cc1,-14%,53,27*,12%
CCN(CC)C(=O)CCCOc1ccc(Cl)cc1Cl,13%,91*,33,7%
O=C(NC(=S)Nc1ccccc1C(=O)O)c1ccc2ccccc2c1,?,32,15*,38%

# Compound activity (PubChem BioAssay)
